Laboratory results published in PubChem BioAssay (NCATS).
Inconclusive results are not listed. Calls of active or inactive are those of the source. Calls come from the whole dose curve; as a rule, active = well fitted curve in the direction sought with a large enough effect; inconclusive = small, poorly fitted or top-dose-only effect, or another doubt; inactive = no such curve, though single readings can be large; an effect the other way counts as inactive or inconclusive.

Tests used:
[1] = BET inhibitor-based combinations targeting novel dependencies in MECOM-rearranged (r) AML: SET-2 cell line (AID 2202231); conditions: SET-2 AML cells viability, CellTiter-Glo luminescence, 48 h; viability: stronger effect = lower value, concentration not given here; note: nearly all actives have a fitted effect of over 35% in size
Summary of the method: (§1)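 AML cell lines seeded at 500 cells/well, treated with 11-point dose curves for 48 h. Viability by CellTiter-Glo luminescence, normalised to DMSO and empty wells; activity expressed as AUC and per-cell-line Z-transformed AUC.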

[2] = BET inhibitor-based combinations targeting novel dependencies in MECOM-rearranged (r) AML: OCI-AML3 cell line (AID 2202232); conditions: CellTiter-Glo luminescence, 48 h; Potency: OCI-AML3 viability; series mostly up to 46 µM; note: nearly all actives have a fitted effect of over 35% in size
Summary of the method: as §1

[3] = BET inhibitor-based combinations targeting novel dependencies in MECOM-rearranged (r) AML: MV-4-11 cell line (AID 2202233); conditions: MV-4-11 AML viability, CellTiter-Glo luminescence, 48 h; series mostly up to 46 µM; note: nearly all actives have a fitted effect of over 45% in size
Summary of the method: (§2)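 Cells at 500/well were exposed for 48 hr to MIPE v5.0 drugs as 11-point dose curves. Viability was read by CellTiter-Glo luminescence and normalized to DMSO and empty-well controls. Activity was expressed as AUC and per-cell-line Z-AUC.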

[4] = BET inhibitor-based combinations targeting novel dependencies in MECOM-rearranged (r) AML: HNT-34 cell line (AID 2202234); conditions: HNT-34 AML viability, CellTiter-Glo luminescence, 48 h; series mostly up to 46 µM; note: nearly all actives have a fitted effect of over 35% in size
Summary of the method: as §2

[5] = BET inhibitor-based combinations targeting novel dependencies in MECOM-rearranged (r) AML: UCSD-AML1 cell line (AID 2202235); conditions: UCSD-AML1 AML cells viability, CellTiter-Glo, 48 h; series mostly up to 46 µM; note: nearly all actives have a fitted effect of over 40% in size
Summary of the method: as §2

[6] = BET inhibitor-based combinations targeting novel dependencies in MECOM-rearranged (r) AML: AML-191 cell line (AID 2202236; note: nearly all actives have a fitted effect of over 35% in size); conditions: AML-191 viability, CellTiter-Glo luminescence, 48 h; series mostly up to 46 µM
Summary of the method: as §1

[7] = BET inhibitor-based combinations targeting novel dependencies in MECOM-rearranged (r) AML: AML-194 cell line (AID 2202237; note: nearly all actives have a fitted effect of over 40% in size); conditions: AML-194 (MECOM-r AML) viability, CellTiter-Glo, 48 h; series mostly up to 46 µM
Summary of the method: as §1

Measured: Potency
Potency is the fitted concentration of half-maximal effect.

CN1CCN(c2ccc3nc(-c4c(N)c5c(F)cccc5[nH]c4=O)[nH]c3c2)CC1
active: [1] 4170 nM | [2] 4680 nM | [3] 59 nM | [4] 833 nM | [5] 3320 nM | [6] 1860 nM | [7] 1860 nM

CN1CCC(c2c(O)cc(O)c3c(=O)cc(-c4ccccc4Cl)oc23)C1CO (stereo not given)
active: [1] 1320 nM | [2] 742 nM | [3] 934 nM | [4] 833 nM | [5] 1050 nM | [7] 1050 nM

CCC[C@H](NC(=O)/C(C#N)=C/c1cccc(Br)n1)c1ccccc1
active: [1] 4170 nM | [2] 3320 nM | [3] 2950 nM | [4] 2950 nM | [5] 3320 nM | [6] 3720 nM | [7] 7420 nM
